In ChEMBL document CHEMBL3433997, “St. Jude Leishmania screening dataset” (2016) one finds inhibition data, which are given here for 34 compounds.

Format in all cases: functional
For experiment [1], the target named is Solute carrier family 2, facilitated glucose transporter member 1 (Homo sapiens) (UniProt P11166). The experiment is described as follows: ST_JUDE_LEISH: Cytotoxicity at 2uM final concentration against transgenic Leishmania Mexicana promastigotes LmGLUT1 that are glucose transport deficient and complemented with the human glucose transporter GLUT1. Activity is measured by DNA content using SYBR green in vitro.

In experiment [2] the target is Hexose transporter 1 (Plasmodium falciparum) (UniProt O97467). Description: ST_JUDE_LEISH: Cytotoxicity at 2uM final concentration against transgenic Leishmania Mexicana promastigotes LmPfHT that are glucose transport deficient and complemented with the Plasmodium falciparum hexose transporter. Activity is measured by DNA content using SYBR green in vitro.
Experiment [3] addresses Glucose transporter (Leishmania mexicana) (UniProt O61059). The experiment is described as follows: ST_JUDE_LEISH: Cytotoxicity at 2uM final concentration against transgenic Leishmania Mexicana promastigotes LmGT2 that are glucose transport deficient and complemented with the L. Mexicana glucose transporter 2. Activity is measured by DNA content using SYBR green in vitro.

Chain of Solute carrier family 2, facilitated glucose transporter member 1 (Homo sapiens) (P11166 whole entry): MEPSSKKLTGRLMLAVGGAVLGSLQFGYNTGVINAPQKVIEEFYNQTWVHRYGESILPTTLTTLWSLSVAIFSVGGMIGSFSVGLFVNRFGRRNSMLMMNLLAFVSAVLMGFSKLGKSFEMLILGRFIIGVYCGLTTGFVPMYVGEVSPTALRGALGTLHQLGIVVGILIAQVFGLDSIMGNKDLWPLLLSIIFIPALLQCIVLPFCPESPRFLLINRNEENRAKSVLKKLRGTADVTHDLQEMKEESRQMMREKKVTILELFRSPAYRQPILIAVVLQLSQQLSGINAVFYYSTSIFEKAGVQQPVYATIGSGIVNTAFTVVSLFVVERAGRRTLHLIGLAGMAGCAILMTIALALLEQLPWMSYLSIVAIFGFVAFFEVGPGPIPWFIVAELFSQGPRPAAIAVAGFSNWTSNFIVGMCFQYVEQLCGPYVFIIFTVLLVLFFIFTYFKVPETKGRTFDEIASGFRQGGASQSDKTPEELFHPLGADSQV

Turning to `O=C(N[C@H]1CCN(Cc2ccc(OCCN3CCNCC3)c3ccccc23)C1)c1ccc(Cl)c(Cl)c1`, the inhibition – broadly, the drop in the measured response relative to a control, in per cent – in experiment [1] worked out at 1.1%; in experiment [2], 4.37%; in experiment [3], 2.91%.

As for `O=C(NCCN1CCCC1)c1cccc(-c2ccc(-c3nc4ccccc4[nH]3)s2)c1`, the inhibition is 3.42% in experiment [1], 1.36% in experiment [2] and 4.63% in experiment [3].

With `Cc1ccc(NC(=O)c2cc(Br)cc(N3CCCN(C)CC3)c2)cc1F`, the inhibition in experiment [1] was -0.54%; in experiment [2] it was 0.36%; in experiment [3], -1.29%.

In the case of `O=C(NCc1cccc(F)c1)Nc1cccc(-c2ccc(-c3nc4cc(F)ccc4[nH]3)cc2)c1`, the inhibition in experiment [1] was 2.2%; in experiment [2] it was 3.53%; in experiment [3], 6.86%.

In the case of `O=C(C=Cc1ccc(-c2nc3ccccc3[nH]2)cc1)NC1CCN(Cc2ccccc2)CC1`, the inhibition in experiment [1] is -1.19%; in experiment [2] it was 1.99%; in experiment [3], 5.3%.

As to `CC(OC(=O)c1ccc(C(=O)NCC2CC2)cc1)C(C)(C)C` (configuration not stated), the values for the inhibition in experiment [1], in experiment [2] and in experiment [3] were 4.1%, 3.44% and -0.96%, respectively.

`COc1ccc(Nc2nccc(N3CCC(NC(=O)Nc4cccc(OC)c4)C3)n2)cc1` (configuration not stated): the inhibition in experiment [1] was found to be 0.29%; in experiment [2] it was 0.74%; in experiment [3] it was 0.51%.

For `Cc1nc(-c2ccc(-c3ccc(C(=O)Nc4ccc(-n5ccnc5)c(N5CCN(C)CC5)c4)cc3)c(C)c2)no1`, the inhibition was 2.82% in experiment [1], 2.86% in experiment [2] and 0.79% in experiment [3].

Take `CC(=O)c1c(Cc2cccc(C(F)(F)F)c2)c[nH]c1C`: the results for the inhibition in experiment [1], in experiment [2] and in experiment [3] were 5.85%, 3.6% and -0.87%, respectively.

Take `COc1cc(NC(=O)c2sc(-c3ccc(Cl)cc3)cc2NC(=O)c2cccc(N(C)C)c2)ccc1OCCN1CCCC1`: the inhibition stood at 0.3% in experiment [1], 0.22% in experiment [2] and 0.53% in experiment [3].

`Nc1ncnc2cc(-c3cccc(NC(=O)Nc4ccccc4)c3)sc12`: the inhibition is 3.48% in experiment [1], 2.18% in experiment [2] and -1.3% in experiment [3].

In the case of `COc1cc2nc(NCCc3cccc(Cl)c3)nc(NCc3ccccc3)c2cc1OC`, the inhibition in experiment [1] worked out at 5.15%; in experiment [2] it was 6.21%; in experiment [3], 1.06%.

Turning to `Cc1ccc(C(C)C)c(Oc2ccc3nc(N)nc(N)c3c2)c1`, the inhibition in experiment [1] worked out at 13.2%; in experiment [2] it was 8.97%; in experiment [3] it was 5.01%.

For the compound `CC(C)CCN1CCCN(Cc2ccc(C(=O)Nc3ccc(F)c(F)c3)cc2)CC1`, the results for the inhibition in experiment [1], in experiment [2] and in experiment [3] were 4.12%, 4.65% and 4.14%, respectively.

Turning to `CCCc1cc(N2CCC(N3CCCC3)CC2)nc(Nc2ccc(Cl)cc2)n1`, the inhibition in experiment [1] was -1.71%; in experiment [2], 2.3%; in experiment [3] it was 0.85%.

In the case of `COc1ccc(NC(=O)Nc2ccc(-c3ccccc3)cc2)cc1Cn1nc(Cl)c(N2CCCNCC2)cc1=O`, the values for the inhibition in experiment [1], in experiment [2] and in experiment [3] were 0.73%, 0.83% and 0.02%, respectively.

For `CCN(CC)CCN(Cc1ccc(-c2ccc(C(F)(F)F)cc2)cc1)C(=O)Cn1cc(Cc2cnn(C)c2)c(=O)nc1/C=C/c1cccc(F)c1F`, the inhibition was 3.81% in experiment [1], 4.43% in experiment [2] and 2.54% in experiment [3].

For the compound `Cc1ccc(NC(=O)c2cccc(CN3CCCN(Cc4cccc(O)c4)CC3)c2)cc1F`, the values for the inhibition in experiment [1], in experiment [2] and in experiment [3] were 7.48%, 8.09% and 1.34%, respectively.

For `Oc1ccc2c(CNC3CCCCC3)c(O)ccc2c1CNC1CCCCC1`, the inhibition is -0.71% in experiment [1], 0.24% in experiment [2] and 0.34% in experiment [3].

Turning to `COc1cc2nc(N[C@@H](CO)c3ccccc3)nc(NCc3ccccc3)c2cc1OC`, the inhibition in experiment [1] worked out at 1.12%; in experiment [2] it was 2.17%; in experiment [3], 1.61%.

Consider `CC1(C)[C@H]2CC[C@@H](CNc3nc(NCCc4c[nH]cn4)nc(NCc4cc(F)ccc4F)n3)[C@@H]1C2`, for which the inhibition turned out to be 4.07% in experiment [1], 0.62% in experiment [2] and 1.36% in experiment [3].

In the case of `Cc1cc(NC(=O)Nc2ccc3ccn(C)c3c2)c2ccccc2n1`, the inhibition in experiment [1] was found to be 13%; in experiment [2], 10.7%; in experiment [3], 8.87%.

With `COc1ccc(CCN(C)CCOc2ccc(NC(=O)c3cccc4cc5ccccc5nc34)cc2)cc1OC`, the figures for the inhibition in experiment [1], in experiment [2] and in experiment [3] were 2.4%, 1.69% and 1.88%, respectively.

Consider `O=C(Nc1ccc(Cl)c(C(F)(F)F)c1)Nc1ccc(Cl)c(C(F)(F)F)c1`, for which the inhibition came to 0.91% in experiment [1], 1.04% in experiment [2] and 2.07% in experiment [3].

Regarding `CC(C)Cn1cc(C2CCN(CCN3CCC(CNC(=O)c4ccc(-c5ccc(C(F)(F)F)cc5)cc4)CC3)CC2)c2ccccc21`, the inhibition was 2.78% in experiment [1], 3.07% in experiment [2] and 2.25% in experiment [3].

Consider `COc1ccccc1C(C)NCC(=O)Nc1cc(C(F)(F)F)ccc1Cl` (configuration not stated), for which the inhibition stood at 1.79% in experiment [1], 3.31% in experiment [2] and 0.58% in experiment [3].

Turning to `NCC1CCCN1Cc1ccc(-c2ccc(-c3nc4cc(C(F)(F)F)ccc4[nH]3)cc2)cc1` (configuration not stated), the inhibition in experiment [1] was 3.73%; in experiment [2] it was 1.2%; in experiment [3] it was 1.46%.

In the case of `O=C(NC1CCN(CCC[C@]2(c3ccc(Cl)c(Cl)c3)CCCN(C(=O)c3ccccc3)C2)CC1)c1ccc(F)cc1`, the inhibition in experiment [1] amounted to 3.29%; in experiment [2], 2.13%; in experiment [3], 2.74%.

As for `CCc1ccc(CN2CCC(C(=O)Nc3ccc(-c4nc5ccccc5[nH]4)cc3)CC2)o1`, the inhibition was 31.6% in experiment [1], 39.6% in experiment [2] and 25.7% in experiment [3].

Consider `Cc1cc(CNCCCCCCCNCc2cccc([N+](=O)[O-])c2)ccc1O`, for which the inhibition in experiment [1] was 2.48%; in experiment [2], 1.23%; in experiment [3] it was -1.43%.

As to `CC1(C)NC(N)=NC(=N)N1OCCCNC(=O)c1ccc([N+](=O)[O-])cc1`, the values for the inhibition in experiment [1], in experiment [2] and in experiment [3] were 4.23%, 3.33% and 3.92%, respectively.

Consider `N#Cc1cc(N(CCCOc2cccc(OC(F)(F)F)c2)Cc2ccccc2C(F)(F)F)ccc1C(F)(F)F`, for which the figures for the inhibition in experiment [1], in experiment [2] and in experiment [3] were -0.77%, -0.39% and 0.94%, respectively.

As to `O=C(Nc1ccc(C(F)(F)F)cc1)NC1CCN(CCCCCNC(=O)C2CC2c2ccc(Cl)c(Cl)c2)CC1` (configuration not stated), the inhibition in experiment [1] is -1.45%; in experiment [2], -1.93%; in experiment [3], -1.98%.

On to `COC(=O)c1ccc2nc(-c3cc(OC)c(O)c(C(=O)NC4CCN(Cc5ccccc5)CC4)c3)[nH]c2c1`, for which the values for the inhibition in experiment [1], in experiment [2] and in experiment [3] were 8.4%, 5.32% and 7.01%, respectively.
